Measurements published in PubChem BioAssay (NCATS).
Records with an inconclusive call do not appear. Active and inactive are the calls of the source. The call rests on the fitted dose curve; in most records, active means well fitted inhibition curve with a large enough effect; inconclusive means small, poorly fitted or top-dose-only effect; inactive means flat fitted curve, though single readings scatter.

Each molecule was assayed on HaCat (assay: Cytotoxic Profiling of Annotated Libraries Using Quantitative High-Throughput Screening (AID 1296008; further: nearly all actives have a fitted effect of over 60% in size)). Details: Five cell lines viability, CellTiter-Glo ATP luminescence, 48-72 h; max response: hits give low values.
Procedure, shortened: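 Cells exposed to compounds for 48 or 72 hr at 37 degrees Celsius. Viability read as ATP-coupled luminescence with CellTiter-Glo after 10 min at room temperature.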
On the % scale 0 is the no-effect control and ±100 the full control effect; potency means the concentration at half of the fitted maximal effect.

Structure (SMILES)	max response	outcome	Potency
CCN1CCCC1CNC(=O)C(O)(c1ccccc1)c1ccccc1 (configuration not stated)	-7.18% (inactive)	–	–
O=C1CN2CCOC2(c2ccccc2Cl)c2cc(Cl)ccc2N1 (configuration not stated)	-2.33% (inactive)	–	–
CN1C2CCC(C)(C)C1CC(OC(=O)C(O)(c1cccs1)c1cccs1)C2 (configuration not stated)	–	inactive	–
C=CCN1CC[C@]23CCCC[C@H]2[C@H]1Cc1ccc(O)cc13	–	inactive	–
CCOC(=O)C1(c2ccccc2)CCN(CCc2ccc(N)cc2)CC1	-21.6% (inactive)	–	–
CCC(=O)C(CCN(C)C)(c1ccccc1)c1ccccc1	-17.8% (inactive)	–	–
ClCc1cccc(Cl)c1	1.97% (inactive)	–	–
CC(Cc1ccc2c(c1)OCO2)NO (configuration not stated)	-1.01% (inactive)	–	–
C[C@@H]1C[C@@H]([C@H](O)CC2CC(=O)NC(=O)C2)C(=O)[C@@H](C)C1	–	–	2350 nM (active)
CNC(C)Cc1ccc2c(c1)OCO2 (configuration not stated)	-2.61% (inactive)	–	–
O=C(O)c1nn(Cc2ccc(Cl)cc2Cl)c2ccccc12	-0.99% (inactive)	inactive	–
COc1ccc(OC)c(CC(C)N)c1 (configuration not stated)	–	inactive	–
C1CN2CCC1CC2	–	inactive	–
CCOC(=O)c1cncn1C(C)c1ccccc1 (configuration not stated)	-5.29% (inactive)	inactive	–
COc1cc(CC(C)N)cc2c1OCO2 (configuration not stated)	1.78% (inactive)	–	–
C[C@]12CC[C@H]3[C@@H](CCC4=CC(=O)CC[C@@H]43)[C@@H]1CC[C@@H]2O	–	inactive	–
CCOC(=O)C(c1c(O)c2ccccc2oc1=O)c1c(O)c2ccccc2oc1=O	–	inactive	–

Structure (SMILES)	max response	outcome	Potency
C[C@@H]1CN(C2CCC(C#N)(c3ccc(F)cc3)CC2)CC[C@]1(C(=O)O)c1ccccc1 (some centres not stated)	3.21% (inactive)	–	–
CNC(C)Cc1ccccc1OC (configuration not stated)	-16.5% (inactive)	–	–
O=c1[nH]c2cc(Cl)ccc2n1C1CCNCC1	–	inactive	–
CCC1(c2cccc(O)c2)CCCCN(C)C1 (configuration not stated)	-5.66% (inactive)	–	–
COP(=S)(OC)Oc1ccc(S(N)(=O)=O)cc1	–	inactive	–
C[C@@H]1O[C@@H](O[C@@H]2C=C3CC[C@@H]4[C@H](CC[C@]5(C)[C@@H](c6ccc(=O)oc6)CC[C@]45O)[C@@]3(C)CC2)[C@H](O)[C@H](O)[C@H]1O	–	–	42.2 nM (active)
CCCOC(=O)Cc1ccc(OCC(=O)N(CC)CC)c(OC)c1	-1.71% (inactive)	–	–
O=C(CCCCl)c1ccc(F)cc1	4.12% (inactive)	–	–
COC(=O)C1=CCCN(C)C1	-4.46% (inactive)	inactive	–
CCCC[N+]1(C)[C@@H]2CC(OC(=O)[C@H](CO)c3ccccc3)C[C@H]1[C@@H]1O[C@@H]12 (some centres not stated)	-9.09% (inactive)	inactive	–
CCCCC1C(=O)NC(=O)N(C2CCCCC2)C1=O (configuration not stated)	–	inactive	–
C[C@H]1CNCCc2ccc(Cl)cc21	2.82% (inactive)	–	–
CN1[C@@H]2CC[C@H]1CC(OC(=O)c1cc(Cl)cc(Cl)c1)C2 (some centres not stated)	3.49% (inactive)	–	–
CC1N=C(N)OC1c1ccccc1 (configuration not stated)	–	inactive	–
CN(C)C(=O)Oc1cc(OC(=O)N(C)C)cc(C(O)CNC(C)(C)C)c1 (configuration not stated)	–	inactive	–
CCO[C@H]1O[C@@H]2OC3(C)CC[C@H]4[C@H](C)CC[C@@H]([C@H]1C)[C@@]24OO3	-19.4% (inactive)	–	–
